# Calls of active or inactive are those of the source. The call rests on the fitted dose curve.
# Assay: Confirmation Concentration-Response Assay for Inhibitors of the Schistosoma mansoni Redox Cascade
# Settings: S. mansoni TGR/Prx2 coupled, NADPH fluorescence kinetics
# Description: NIH Molecular Libraries Screening Centers Network [MLSCN] NIH Chemical Genomics Center [NCGC] MLSCN Grant: MH076449-01 Assay Provider: Prof David Williams, Illinois State University This is a confirmation assay for PubChem BioAssay AID 448. Schistosoma mansoni, a causative agent of schistosomiasis, resides in the bloodstream of their host up to 30 years without being eliminated by the host immune attack. One proposed survival mechanism is the production of an antioxidant "firewall" that neutralizes the oxidative assault of the host's immune attack. Schistosoma mansoni peroxiredoxins (Prx) are important parasite antioxidant proteins that play a crucial role in redox balance mechanisms. […] First, the proteins are essential for the parasite survival. […] Third, the protein(s) is amenable for study at the molecular level and can be produced in bacteria in large quantities, in soluble and active form. Inhibition of Prx activity was screened in a coupled-enzyme format with reducing equivalents being transferred from NADPH to […] via thioredoxin/glutathione reductase (TGR)-catalyzed reaction, then from thioredoxin to hydrogen peroxide via Prx-catalyzed electron transfer. A decrease in the fluorescence intensity of NADPH was used to measure the enzyme activity. Purified S. mansoni TGR and Prx were provided by Professor David L. Williams, Illinois State University.
# Buffer: 100 mM phosphate buffer, pH 7.4, 10 mM EDTA, 0.01% Tween-20. […] 100 uM NADPH/25 nM TGR/700 uM GSH/50 nM Prx2 mixture in columns 1, 2, 5-48. Titration of control potassium antimonyl tartrate (PAT, from 1 mM, then 1:5) pin-transferred to lower half of column 2. Column 1 and upper half of column 2 are neutral (100% activity). Assay Steps: Three uL of reagents were dispensed to 1536-well Greiner black plates. Compounds and controls (20 nL) were transferred via Kalypsys PinTool. The plates were incubated for 15 min at room temperature, and then a 1 uL aliquot of 400 uM NADPH/700 uM GSH was added, immediately followed by a 1uL aliquot of 2.5 mM H2O2 (to start the reaction). The plate was transferred to ViewLux (Perkin-Elmer) High-throughput CCD imager where kinetic measurements (every 30 sec, for a total of 8 min) of NADPH fluorescence were taken using 365 nm excitation/450 nm emission filter set. During dispense, enzyme-containing reagent bottles were kept submerged into 4 deg C water bath to minimize degradation.
SMILES,outcome,Potency
Cc1cc(C)c2cc(CN(CC3COCCO3)S(=O)(=O)c3ccc(Cl)cc3)c(=O)[nH]c2c1 (stereo not drawn),inactive,–
CC1=CC(=O)NP(=O)(Oc2ccc3ccccc3c2)N1 (stereo not drawn),–,120 nM (active)
COc1ccc(C(=O)c2no[n+]([O-])c2C(=O)c2ccc(OC)cc2)cc1,–,4670 nM (active)
O=C(c1cccs1)c1no[n+]([O-])c1C(=O)c1cccs1,–,1480 nM (active)
CCOC(=O)C(C(=O)OCC)c1cc(Br)c2noc3c2c1C(=O)c1ccccc1-3,inactive,–
Cc1ccc(S(=O)(=O)N(CCCN2CCCC2=O)Cc2cc3c(C)ccc(C)c3[nH]c2=O)cc1,inactive,–
CN1C(=O)c2cccc3cccc1c23,inactive,–
O=P(Nc1ccccc1F)(c1ccccc1)c1nc2ccccc2s1 (stereo not drawn),–,23900 nM (active)
COc1ccc2cc(CN(C[C@H]3COCCO3)S(=O)(=O)c3ccccc3)c(=O)[nH]c2c1,inactive,–
Cc1cc2cc(CN(CCCN3CCCC3=O)S(=O)(=O)c3ccc(F)cc3)c(=O)[nH]c2cc1C,inactive,–
CC1=CC(=O)NP(=O)(Oc2ccccc2)N1 (stereo not drawn),–,2030 nM (active)
CCOCN1C(=O)c2cccc3cccc1c23,inactive,–
CCOc1ccc(OP2(=O)NC(=O)C=C(C)N2)cc1 (stereo not drawn),–,180 nM (active)
O=C1c2cccc3cccc(c23)N1Cc1ccccc1,inactive,–
CC1=CC(=O)NP(=O)(Oc2ccc(Cl)cc2)N1 (stereo not drawn),–,420 nM (active)
Cc1conc1C(=O)c1no[n+]([O-])c1C(=O)c1nocc1C,inactive,–
CCCCOc1cc(Br)c2noc3c2c1C(=O)c1ccccc1-3,–,800 nM (active)
COc1ccc(S(=O)(=O)N(CCCN2CCCC2=O)Cc2cc3c(C)ccc(C)c3[nH]c2=O)cc1,–,50100 nM (active)
COc1ccc2cc(CN(C[C@H]3COCCO3)S(=O)(=O)c3ccc(Cl)cc3)c(=O)[nH]c2c1,inactive,–
CCN1C(=O)c2cccc3cccc1c23,inactive,–
COC(=O)C(C(=O)OC)c1cc(Br)c2noc3c2c1C(=O)c1ccccc1-3,–,120 nM (active)
COc1ccc(S(=O)(=O)N(Cc2cc3ccc(OC)cc3[nH]c2=O)C[C@H]2COCCO2)cc1,–,66300 nM (active)
O=C(c1ccco1)c1no[n+]([O-])c1C(=O)c1ccco1,–,1520 nM (active)

# — PubChem BioAssay AID1011 (National Center for Advancing Translational Sciences (NCATS), 2008)
